An excerpt weighted towards active compounds, which were near 2.9% of everything screened.
MEKK2mut PB1 HTS – signal of MEK5 binding to mutant human MEKK2 PB1 domain | 0.35% of 290,000 active | percent response, % at 10 µM | bead flow cytometry, Alexa488-MEK5 binding to MEKK2 mutant | AID 1530; in the data active means percent response above about 24%, passing the limit was not always enough
MEKK2wt PB1 HTS – raises or lowers MEK5 binding to wildtype human MEKK2 PB1 domain | bead flow cytometry, Alexa488-MEK5 binding to MEKK2 WT; actives lie on both sides | binding response (% of control), % at 10 µM | 1.1% of 290,000 active | AID 1531; in the data active means binding response below about 67% or above about 130%
MEKK3 PB1 HTS – MEKK3-MEK5 PB1 interaction, increase or decrease; Q99759; bead-based flow cytometry, Alexa488-MEK5 binding to MEKK3; actives lie on both sides; 0 = blocked by unlabeled MEK5, 100 = vehicle; binding response (% of control), % at 10 µM; 1.4% of 290,000 active; AID 1529;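 active means binding response more than 3 SD above or below the average of its plate-row segment, actives on both sides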;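 further: Alexa488 bead fluorescence after subtracting the streptavidin-only scavenger bead signal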
Target sequence (Q99759 whole entry, looked up): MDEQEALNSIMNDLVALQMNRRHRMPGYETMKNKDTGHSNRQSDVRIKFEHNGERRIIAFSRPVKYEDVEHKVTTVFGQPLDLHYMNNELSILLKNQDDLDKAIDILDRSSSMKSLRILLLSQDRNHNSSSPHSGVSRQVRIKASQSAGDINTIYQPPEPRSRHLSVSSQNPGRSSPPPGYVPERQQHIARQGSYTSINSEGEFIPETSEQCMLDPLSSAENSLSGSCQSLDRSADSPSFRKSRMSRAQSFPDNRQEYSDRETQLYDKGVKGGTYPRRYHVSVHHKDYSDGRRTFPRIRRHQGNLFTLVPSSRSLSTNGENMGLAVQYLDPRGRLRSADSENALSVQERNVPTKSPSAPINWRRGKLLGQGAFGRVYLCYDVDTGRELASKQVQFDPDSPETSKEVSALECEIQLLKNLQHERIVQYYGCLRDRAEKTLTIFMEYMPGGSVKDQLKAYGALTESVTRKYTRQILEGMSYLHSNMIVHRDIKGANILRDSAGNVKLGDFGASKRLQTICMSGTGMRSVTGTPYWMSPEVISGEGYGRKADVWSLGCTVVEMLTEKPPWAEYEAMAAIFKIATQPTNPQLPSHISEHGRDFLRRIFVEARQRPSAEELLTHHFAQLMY
CRFR2-BP antag – antagonists of CRF-binding protein/CRF-R2 receptor complex; AID 588475; 0.59% of 350,000 active; HEK293 CRF-R2/CRF-BP, CRF-induced calcium fluorescence; inhibition, % at 11.8 µM;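 active means inhibition of the ligand-induced calcium signal above about 50% at the single tested concentration, limit read from the data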
CRFBP-R2 agonist – CRF-BP/CRF-R2 complex agonism; HEK293 CRF-R2/CRF-BP, calcium dye fluorescence (FLIPR); percent of saturating CRF peptide response; activation, % at 13.2 µM; 0.46% of 350,000 active;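 active means activation of at least 50%, plus an integration ratio under a set limit after plate pattern correction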
ABCB6 inh 2 – inhibitors of human ABC transporter ABCB6; Q9NP58; K562-ABCB6 porphyrin accumulation, flow cytometry, 1 h; stronger effect = lower value; fluorescence ratio to DMSO, % at 10 µM; 0.19% of 360,000 active;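 active means fluorescence ratio to DMSO below 75%, the collection mean minus 3 SD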;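 further: signal is porphyrin accumulated inside mitochondria; lower ratio means ABCB6 inhibition with less porphyrin fluorescence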
MEKK2wt confirm – raises or lowers MEK5 binding to wildtype human MEKK2, retest; shares compounds with MEKK3 PB1 HTS; 2.4% of 5,900 active; bead flow cytometry, Alexa488-MEK5 binding to MEKK2 WT; actives lie on both sides; binding response (% of control), % at 10 µM; in the data active means binding response below about 16% or above about 210%; inactive means in between
MEKK2mut confirm – signal of MEK5 binding to mutant human MEKK2, retest. shares compounds with MEKK3 PB1 HTS. bead flow cytometry, Alexa488-MEK5 binding to MEKK2 mutant. percent response, % at 10 µM. 2% of 5,900 active; in the data active means percent response mostly above about 71%, no sharp cut-off; inactive means mostly below about 38%;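 further: higher means compound restores mutant binding toward wildtype level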
MEKK3 confirm – MEKK3-MEK5 PB1 inhibition, single concentration confirmation | binding response (% of control), % at 10 µM | 1.8% of 5,900 active | bead flow cytometry, Alexa488-MEK5 binding to MEKK3; stronger effect = lower value | shares compounds with MEKK3 PB1 HTS;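 active means binding response below 72% of control, or above a set upper limit, though filed actives all read lower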
A number is an active result; – = inactive; · = not tested or not shown; [ ] = another dose, or the depositor's remark.

SMILES | MEKK2mut PB1 HTS | MEKK2wt PB1 HTS | MEKK3 PB1 HTS | CRFR2-BP antag | CRFBP-R2 agonist | ABCB6 inh 2 | MEKK2wt confirm | MEKK2mut confirm | MEKK3 confirm
O=C(NCc1ccccc1C(F)(F)F)C1CC(c2ccc(C(F)(F)F)cc2)=NO1 (stereo not given) | – | – | 81[inhibitor] | – | – | – | – | – | –
Cn1c(=O)c(NCCc2ccccc2)c2c3c(cccc31)C(=O)c1ccccc1-2 | – | 62[inhibitor] | – | – | – | – | – | – | –
O=c1oc2ccccc2c2c1SC(C(F)(F)F)C2 (stereo not given) | – | – | – | – | – | – | · | · | ·
CC1(C(=O)NS(=O)(=O)Cc2ccccc2)CCN1C(=O)C1(c2ccc(Cl)cc2)CC1 (stereo not given) | · | · | · | · | · | – | · | · | ·
CC(=O)Nc1ccc(SCc2c(C)noc2C)cc1 | – | – | – | – | – | – | · | · | ·
CCOC(=O)c1ccc(N/C=C\C(=O)c2cccc(OC)c2)cc1 | – | – | 201.0 | – | – | – | – | – | –
c1coc(CNc2nc(N3CCCCC3)nc3ccccc23)c1 | – | – | – | – | – | – | · | · | ·
Cc1nn2c(NCCCN(C)C)c3c(nc2c1-c1ccccc1)CCC3 | 34.0 | 173.0 | – | – | – | – | – | – | –
CCN(CC)S(=O)(=O)c1ccc(C(=O)/C=C/c2ccc(-c3ccc([N+](=O)[O-])cc3)o2)cc1 | – | 37[inhibitor] | – | – | – | – | – | – | –
COc1ccc(C(=O)COC(=O)c2nn(C)cc2Cl)cc1 | – | – | – | – | – | – | · | · | ·
CCC1=NN(S(=O)(=O)c2ccc(C)cc2)C(O)(C(F)(F)F)C1 (stereo not given) | – | – | 128 | – | – | – | – | – | –
C/C(=N/Nc1ccc([N+](=O)[O-])cc1)c1ccc(C)cc1C | – | 148 | – | – | – | – | – | – | –
CCCCNC(=S)NNC(=O)c1ccncc1 | – | – | 35.0[inhibitor] | – | – | – | – | – | –
NNC(=O)[C@H]1C[C@@H]1c1ccccc1 | – | – | 152 | – | – | – | – | – | –
N=c1n(CCN2CCCCC2)c2ccccc2n1CC(=O)c1ccc(Cl)c(Cl)c1 | – | 173.0 | – | – | – | – | – | – | –
C/C=C/C=N/NC(=O)CN(c1ccc(Br)cc1)S(=O)(=O)c1ccccc1 | – | – | 149.0 | – | – | – | – | – | –
O=C(OCC(=O)N1N=C(c2ccc(Cl)cc2)CC1c1ccco1)c1ccccc1O (stereo not given) | – | – | – | – | – | – | · | · | ·
CCN(CC)CCN1C(=O)c2oc3ccccc3c(=O)c2C1c1ccc(C)cc1 (stereo not given) | – | – | – | – | – | – | · | · | ·
Cc1ccc(SC[C@H](CC(C)C)N2CCN(CCc3ccccc3)CCC2=O)cc1 | – | – | – | – | – | – | · | · | ·
CC1=C(C(=O)OC(C)C)C(C2CC=CCC2)NC(=O)N1 (stereo not given) | – | -4.0[inhibitor] | 0.0[inhibitor] | – | – | – | – | – | –
CCn1c(SCC(=O)c2ccc(NC(C)=O)c(OC)c2)nnc1-c1ccc(NS(C)(=O)=O)cc1 | – | – | – | – | – | – | · | · | ·
COC(=O)N1C(=O)[C@](c2ccccc2)(C2CCCC2)N1C(=O)OC | 30 | – | – | – | – | – | – | – | –
C[C@@H]1CCCCO[C@H](CN(C)S(=O)(=O)c2cn(C)cn2)[C@@H](C)CN([C@H](C)CO)C(=O)c2cc(NC(=O)c3ccncc3)ccc2O1 | · | · | · | – | – | – | · | · | ·
CC1CC(C)CN(CCCNC(=O)c2cc3c(=O)[nH]c4ccccc4c3n2C)C1 (stereo not given) | – | – | – | – | – | – | · | · | ·
Cc1sc2ccccc2c1CNC[C@H]1O[C@@H](n2cnc(C(N)=O)n2)[C@H](O)[C@@H]1O | · | · | · | – | – | – | · | · | ·
SMILES | MEKK2mut PB1 HTS | MEKK2wt PB1 HTS | MEKK3 PB1 HTS | CRFR2-BP antag | CRFBP-R2 agonist | ABCB6 inh 2 | MEKK2wt confirm | MEKK2mut confirm | MEKK3 confirm
CCOc1cc(N2CCOCC2)c(OCC)cc1NC(=O)c1cc(S(=O)(=O)N2CCOCC2)ccc1C | · | · | · | – | – | – | · | · | ·
CCOc1ncccc1C(=O)OCC(=O)Nc1ccc(C)c(S(=O)(=O)N(C)C)c1 | – | – | 73.0[inhibitor] | – | – | – | – | – | –
O=C1CCN(CCc2ccccc2)CCN1[C@H](CSc1ccc(Br)cc1)Cc1ccccc1 | – | 154.0 | – | – | – | – | – | – | –
O=C(CN1CCCC1)NCC12CC3CC(CC(C3)C1)C2 | – | – | 82.0[inhibitor] | – | – | – | – | – | –
CC1(C)CCC(=O)N2CC[C@H]3c4cc5ccccc5nc4C[C@@H]1[C@H]32 | · | · | · | – | – | – | · | · | ·
Cc1ccnc(NC(=O)c2cccc(OC(F)F)c2)n1 | – | – | – | – | – | – | · | · | ·
CC1(Br)C(Sc2ccccc2[N+](=O)[O-])=Nc2ccccc21 (stereo not given) | · | · | · | · | · | – | · | · | ·
O=C(O)c1ccc(Cn2cc(C(F)(F)F)ccc2=O)cc1 | – | – | 37[inhibitor] | – | – | – | – | – | –
O=C1NC[C@H](CCCCN2CCN(CC3CCCCC3)C(=O)C2=O)N(CCC2CCCCC2)C1=O | · | · | · | · | · | – | · | · | ·
C#CCOCCOCCOCCNc1nc(N2CCN(C(=O)[C@H](Cc3ccc(O)cc3)n3cc([C@@H](N)CC(C)C)nn3)CC2)nc(N2CCN(C(=O)[C@H](Cc3cc4ccccc4[nH]3)n3cc([C@@H](N)CC(C)C)nn3)CC2)n1 | 99.0 | 230.0 | – | – | – | · | 245.0 | 93.0 | –
CCOc1ccccc1N(CC(=O)OC)S(=O)(=O)c1ccccc1 | – | – | 126 | – | – | – | – | – | –
C#CCOCCOCCOCCNc1nc(N2CCOCC2)nc(N2CCN(C(=O)[C@H](Cc3cc4ccccc4[nH]3)n3cc([C@@H](N)C(C)CC)nn3)CC2)n1 (stereo not given in full) | – | – | – | – | – | – | · | · | ·
COc1ccccc1NC(=S)N1CCOCC1 | – | – | 73[inhibitor] | – | – | – | – | – | –
Cc1cc(Nc2ccc(C)c(Cl)c2)nc(N2CCOCC2)n1 | – | – | 130 | – | – | – | – | – | –
N#Cc1cccn1-c1nccc(-c2cccs2)n1 | – | – | 149 | – | – | – | – | – | –
CCCCNc1c2c3c(cccc3n(C)c1=O)C(=O)c1ccccc1-2 | – | 41[inhibitor] | – | – | 239 | – | – | – | –
CCN1/C(=C/c2ccc3cc(C)ccc3[n+]2CC)Sc2cc(C)ccc21 | – | 11[inhibitor] | 51[inhibitor] | – | 131 | – | – | – | –
COC(=O)NCC(c1ccco1)N1CCN(c2ccc(OC)cc2)CC1 (stereo not given) | – | – | – | – | – | – | · | · | ·
CCO[C@@H]1OC(C(=O)NC2CC2)=C[C@H](c2c[nH]c3ccccc23)[C@H]1CCCO | – | – | 82.0[inhibitor] | – | – | – | – | – | –

Assay outcomes from PubChem.
